± gives the standard deviation of the averaged measurements. In all, about 33,000 sequences were measured (“E-score (rank enrichment, -0.5 to 0.5)”: median about -0.0028, highest 2% from about 0.23 on). This is one part of a sample in which the highest values are shown more often than they occur.
The sequences below were run on 2Sb-muMax20 (muMax20 with two 1,3-bis(methyl)benzene Cys staples, A13C/A17C and Q88C/A92C, C-terminal Lys) (assay: PBM 8-mer E-score (E-score (rank enrichment, -0.5 to 0.5)); higher = stronger preferential binding).
Protocol: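 Protein binding microarray (universal PBM chip covering all 10-mers in fixed probe flanks) with chemically synthesized human Max(13-93) bHLH-LZ analogs (not full-length Max) bearing noncanonical residues (hArg, Tha, Aib, Nle at 65) and aromatic Cys staples. Read-out per 8-mer (and its reverse complement): E-score (rank-based enrichment, -0.5 to 0.5) and Z-score of median probe intensity.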

Sequence | PBM 8-mer E-score
CTGTTAAC | 0.105 ± 0.041
ATTGCATA | 0.228 ± 0.028
CAGGGAGC | -0.238 ± 0.051
ATCCCCTA | 0.2799 ± 0.00079
CCATCATA | 0.155 ± 0.017
ATACACAC | 0.0901 ± 0.038
AATTTGGT | 0.0829 ± 0.018
ACACTGCA | -0.0884 ± 0.039
AATAGGAA | -0.0166 ± 0.01
AATCACAA | 0.166 ± 0.021
GACGTGGA | 0.0221 ± 0.026
ACTAGTAT | 0.201 ± 0.067
TGGGGAAA | 0.314 ± 0.049
ACACCTAT | 0.0344 ± 0.0022
CTGGGGGC | -0.289 ± 0.044
CTGGACAC | -0.2589 ± 0.0024
ATATTCCC | 0.159 ± 0.065
AGAAATAT | 0.0844 ± 0.12
GATACAAC | 0.0906 ± 0.034
CATTAATG | 0.18 ± 0.016
AGCTTCTG | -0.127 ± 0.071
CATGCCCG | 0.114 ± 0.033
AACTTTGT | 0.12 ± 0.0076
TGCCCCAA | 0.304 ± 0.012
CCGCCCGG | -0.235 ± 0.023

Sequence | PBM 8-mer E-score
GTACGTTA | 0.0622 ± 0.061
AGTATTAA | 0.206 ± 0.061
ATACATTG | 0.17 ± 0.021
AATTGCTG | 0.0578 ± 0.078
ACGCTGCC | -0.0685 ± 0.038
AGTTTCAC | 0.045 ± 0.0036
TGGGGGAA | 0.0145 ± 0.015
CACCTATG | -0.067 ± 0.015
TAATTATA | 0.262 ± 0.03
ATAGGAAT | -0.00103 ± 0.048
CGCCCACG | -0.0314 ± 0.056
ACGGCTTA | 0.0267 ± 0.027
TCCCCTCA | 0.247 ± 0.0079
CCCCTTGA | 0.27 ± 0.0079
CCGAGCCA | -0.115 ± 0.0049
GCATGTTA | 0.165 ± 0.072
ATATATCC | 0.24 ± 0.015
AACCCACT | 0.059 ± 0.037
CGGCGTGA | -0.113 ± 0.017
AATAGCTA | 0.244 ± 0.0096
AGTCATTG | 0.264 ± 0.034
AATATGAT | 0.252 ± 0.03
GTACAAAC | 0.028 ± 0.04
GAACATAA | 0.198 ± 0.058
AAATTATC | 0.107 ± 0.0057

Sequence | PBM 8-mer E-score
GCCCTGTA | 0.032 ± 0.063
GGGGCGTA | 0.15 ± 0.08
CTATACCA | 0.214 ± 0.036
GCACAACC | -0.2359 ± 0.0019
AATTGGGG | 0.317 ± 0.0083
ATATAACA | 0.126 ± 0.0091
CTATGCCA | 0.0722 ± 0.02
CGATAACG | -0.0616 ± 0.034
ACCCCTTC | 0.328 ± 0.018
GCCCCGCC | 0.233 ± 0.12
CAAAACTA | 0.062 ± 0.059
TAACGTAA | -0.00578 ± 0.0029
ATATGGGC | 0.192 ± 0.062
AGTTTATC | 0.182 ± 0.027
CAATAAAC | 0.0373 ± 0.052
ATTCCGCC | 0.107 ± 0.039
AATATCCC | 0.245 ± 0.056
CCTTACTC | 0.123 ± 0.032
AGCCCACG | 0.0705 ± 0.024
CGGTCACG | -0.188 ± 0.076
CATCCCAG | -0.121 ± 0.0081
CCACATCC | 0.00851 ± 0.069
AGCTTCTC | 0.245 ± 0.00095
AGGGAAAG | 0.06 ± 0.037
AAGTGGGG | 0.264 ± 0.032

Sequence | PBM 8-mer E-score
AAGGGTGG | 0.0428 ± 0.051
AACAAACA | 0.257 ± 0.003
ATTCGGAG | -0.0732 ± 0.026
GCCGCCAC | -0.229 ± 0.042
CGTTTCTC | -0.0396 ± 0.11
ATTAGGTG | 0.199 ± 0.0049
CAACATGA | 0.232 ± 0.044
AACCCAAA | 0.0368 ± 0.14
GCTAAAGA | 0.0447 ± 0.088
ATGGCCAG | 0.113 ± 0.0052
CAGGAGTC | -0.0911 ± 0.039
ATACTAAC | 0.191 ± 0.016
AATAGTTA | 0.166 ± 0.0059
AGAGCGTA | 0.00302 ± 0.045
GAGCAGCA | -0.143 ± 0.042
GCTTCTCC | 0.0389 ± 0.0059
ACCCGTAA | -0.0543 ± 0.035
ACGTGGCA | 0.114 ± 0.049
ATACACAG | 0.0629 ± 0.073
CTTAATGC | 0.234 ± 0.011
GAATCTAC | 0.0758 ± 0.0052
ATGCATAA | 0.213 ± 0.023
ATACAACC | -0.0388 ± 0.043
CCACGTTC | 0.0604 ± 0.011
CGTCAATA | -0.0166 ± 0.034

Sequence | PBM 8-mer E-score
ACCTTTAT | 0.02821 ± 0.00021
ACCTCCCA | -0.0967 ± 0.065
AAGAATCG | 0.202 ± 0.011
GCAGCACC | -0.116 ± 0.057
AAGTTAGC | 0.00664 ± 0.0061
CGTATCTA | -0.126 ± 0.083
CCTCATTC | 0.0874 ± 0.052
ATTGTCTA | 0.277 ± 0.0069
AACGAGTG | -0.131 ± 0.02
AAAATCAC | 0.28 ± 0.019
CCCTCCCC | 0.157 ± 0.25
ACGCGCGC | 0.1365 ± 0.00093
ATTACGAA | -0.000195 ± 0.03
GCGCATAC | 0.0299 ± 0.0056
GGGAGACA | 0.115 ± 0.016
ATTGTTTC | 0.248 ± 0.046
AAACCCTC | 0.0564 ± 0.037
AACAACAA | 0.194 ± 0.033
ACGCGAAG | -0.0725 ± 0.09
AACCCCAT | 0.156 ± 0.03
CAACACGC | 0.161 ± 0.065
AGAGTACT | 0.0199 ± 0.063
AAGATGCT | 0.0039 ± 0.035
AACATAAG | 0.118 ± 0.021
ATAGTGCG | 0.0132 ± 0.011

Sequence | PBM 8-mer E-score
ATATCCTC | 0.262 ± 0.054
AGTCTAAT | 0.0498 ± 0.0033
AGCGATCC | -0.145 ± 0.057
TGGGTACA | -0.0341 ± 0.055
CATAACCA | 0.16 ± 0.018
AGAAATGG | 0.251 ± 0.033
CACAAGTC | -0.0773 ± 0.025
GCGGAAGA | -0.0695 ± 0.055
ATTCCCCA | 0.345 ± 0.0051
AGTATAAA | 0.188 ± 0.0027
CGCTAATA | 0.0712 ± 0.011
CAACACCC | 0.252 ± 0.0077
GCCCAGGA | -0.14 ± 0.058
AAATAATA | 0.149 ± 0.025
AACGTTCC | 0.142 ± 0.028
AAAACCCA | 0.145 ± 0.034
GTTTTGTA | 0.279 ± 0.035
ACGTCGGC | 0.0307 ± 0.079
AAAGCCAG | -0.092 ± 0.033
CGGGGGAA | -0.121 ± 0.028
ACTACATA | 0.239 ± 0.06
GATCAATC | -0.0898 ± 0.043
CCCATCAA | 0.12 ± 0.019
GGAGGGAC | -0.162 ± 0.097
GTCCGACA | -0.0883 ± 0.025

Sequence | PBM 8-mer E-score
GGCCACGA | -0.0901 ± 0.0031
AGTCCTCA | -0.113 ± 0.048
GCATTTTA | 0.151 ± 0.0045
GTAGTGAA | 0.206 ± 0.042
ATGATACA | 0.255 ± 0.0028
AACAAGCT | 0.0609 ± 0.024
GTATAAGA | 0.212 ± 0.037
ACTTCAGA | -0.161 ± 0.095
GGGTGTAA | 0.0984 ± 0.049
ATTCATTC | 0.249 ± 0.029
ACATGTGG | 0.246 ± 0.04
AGTAATTA | 0.202 ± 0.03
AATAGTTG | 0.256 ± 0.032
AGGGATTA | -0.0189 ± 0.016
TCGCGTCA | -0.0876 ± 0.026
ATAAGGAT | 0.277 ± 0.0071
ACCGCCCC | 0.171 ± 0.074
CTAACCGC | -0.0848 ± 0.018
GAAATTTC | 0.245 ± 0.17
ATACTAAA | 0.274 ± 0.073
CATGCATA | 0.177 ± 0.0083
CACGTATA | 0.0602 ± 0.053

Reference: the supplement of paper PMC12636033
